Screening results as filed in PubChem BioAssay.
Shiga toxin inh = blocks Shiga toxin action in Vero cells | Vero cells, Shiga toxin protein synthesis inhibition reporter | inhibition, % at 38.7 µM | actives 9.2% (n = 290,000); in the data active means inhibition mostly above about 28%, no sharp cut-off; inactive means mostly below about 43%
NS1 function inh = inhibitors of influenza NS1 protein function | Potency, µM (highest dose often 46.1 µM) | actives 0.4% (n = 270,000); calls by dose curve; further: actives are rising curves; nearly all actives have a fitted effect of over 50% in size
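Read-out: OD600 growth recovery of NS1-expressing budding yeast. Cells grown overnight at 30C in -URA glucose medium, washed, resuspended and diluted 1:100 in 2% galactose assay medium, pH 6.0. Same strain lacking NS1 served as positive control.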
Pf growth 96h = P. falciparum growth inhibition at 96 hours; P. falciparum luciferase reporter growth, 96 h; Potency, µM (top dose mostly 28.7 µM), actives largely listed as inhibitors; actives 6.9% (n = 320,000); AID 504834
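P. falciparum expressing integrated firefly luciferase, in erythrocytes at 2% hematocrit, 0.05% parasitemia, incubated with compounds 96 h at 37 C, 5% CO2. Growth inhibition read as loss of luminescence; two-generation exposure targets delayed-death apicoplast inhibitors.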
Pf growth 48h = inhibits P. falciparum growth in the first generation, 48 h. P. falciparum luciferase growth in erythrocytes, 48 h. AID 504832. actives 5.9% (n = 310,000). Potency, µM (top dose mostly 28.7 µM), usual class: inhibitors
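Read-out is firefly luciferase luminescence from an integrated reporter in P. falciparum, so falling signal marks reduced parasite growth. Infected erythrocytes were at 2% hematocrit and 0.1% parasitemia (final) in Albumax-supplemented RPMI 1640.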
Cycloheximide cs = counter-screen hit for Shiga toxin inhibitors, cycloheximide. cell reporter, cycloheximide protein synthesis inhibition counterscreen. max response, %. actives 12% (n = 300,000); in the data active means max response mostly above about 13%, no sharp cut-off; inactive means mostly below about 14%; further: read at 38.3 µM for the half of the compounds with a filed dose
Hits are given with their value; – = inactive; ? = inconclusive; · = not tested or not shown; [ ] = another dose, or the depositor's remark. Compounds with a hit are over-represented: about 21% of the library has one in this group of screens. Unless noted, the call rests on the fitted dose curve; in most records, active means well fitted inhibition curve with a large enough effect; inconclusive means small, poorly fitted or top-dose-only effect, or another doubt; inactive means no such curve, though single readings can be large or run the other way.

SMILES	Shiga toxin inh	NS1 function inh	Pf growth 96h	Pf growth 48h	Cycloheximide cs
CCC1(C)Cc2c(sc3c2c(=O)n(-c2ccccc2)c(=O)n3C)CO1 (stereo unspecified)	–	–	–	–	–
Cc1cccc(/C=N\NC(=O)c2ccc(Cl)cc2)c1O	82	–	–	?	62
Clc1ccc(-c2nsc(N3CCOCC3)n2)c(Cl)c1	72	–	–	–	34
COc1cc2c(cc1OC)-c1nnc(-c3ccco3)n1C1(CCCC1)C2	–	–	–	?	–
Cc1ccc(SCc2cc(=O)[nH]c(N3CCN(C)CC3)n2)cc1	–	–	–	·	–
C/C1=C2N=C(/C=C3N=C(/C(C)=C4\[N-]C(C)(C5N=C1C(C)(CCC(=O)NCC(C)OP(=O)([O-])O[C@H]1C(O)C(n6cnc7cc(C)c(C)cc76)O[C@@H]1CO)C5CC(N)=O)C(C)(CC(N)=O)C4CCC(N)=O)C(C)(CC(N)=O)C\3CCC(N)=O)C(C)(C)C/2CCC(N)=O.[CH2-]C1OC(n2cnc3c(N)ncnc32)C(O)C1O.[Co] (stereo partly specified)	·	·	6.7µM	8.5µM	·
COc1ccc(-c2cc(C(=O)Nc3cc(Br)ccc3O)no2)cc1	–	–	–	10µM	23
CCCOC(=O)C1=C(C)NC2=C(C(=O)CCC2)C1c1cc(OC)ccc1OC (stereo unspecified)	–	–	–	–	–
Cc1cccn2c(=O)c3cc(C(=O)NCC4CCCO4)c(=N)n(CCc4ccccc4)c3nc12 (stereo unspecified)	–	–	?	4.65µM	–
O=S(=O)(c1ccc2ccccc2c1)N1CCC(c2nc(-c3ccncc3)no2)CC1	–	–	?	13µM	–
COc1ccc(C2=CC(c3cc(OC)c(OC)c(OC)c3)NC(=S)N2)cc1 (stereo unspecified)	–	–	·	?	–
Cn1c(SCC(=O)N2CCOCC2)nnc1-c1ccco1	–	–	–	–	–
O=C1Oc2ccccc2C(=O)/C1=C\N1CCN(c2ccccc2)CC1	–	·	–	–	26
COC(=O)c1cccc(C(=O)N2CCCC(C(=O)c3cc(F)ccc3F)C2)c1 (stereo unspecified)	–	–	–	–	–
Cc1ccc(N=C2NC(=O)/C(=C/c3cn(C)c4ccccc34)S2)cc1C	–	?	4.65µM	?	–
CCC(=O)NC1(Cc2ccc(O)cc2)CCCCC1	–	–	–[1.15 µM]	–	–
CCOC(=O)N/N=C\c1ccc(C)s1	67.9	–	–	–	28.6
O=C(Nc1cccc(Cl)c1N1CCCC1)c1ccc([N+](=O)[O-])o1	–	·	–	?	–
COc1ccccc1/C=C/c1nc(C#N)c(N(C)C)o1	87	–	?	–	33
Nc1ccc(C#Cc2ccc3c(=O)c4ccccc4oc3c2)cc1	28	–	–	–	37
CC(=O)C1=C(C)NC(=O)CC1c1ccc(F)cc1 (stereo unspecified)	–	–	–	–	–
COc1cc2ccccc2cc1C(=O)Nc1ccc(O)cc1	62.8	–	?	?	44.4
O=C(CCOc1ccccc1)Nc1ccnn1C1CCN(Cc2ccccc2)CC1	–	–	?	–	–
O=C(CN1C(=O)c2cccnc2Oc2ccc(Cl)cc21)NCCC1=CCCCC1	–	–	–	?	–
CN1CCSc2ccc(C(=O)NCc3ccccc3F)cc21	35.0	–	–	–	27.5
SMILES	Shiga toxin inh	NS1 function inh	Pf growth 96h	Pf growth 48h	Cycloheximide cs
CCCCn1c(-c2cccc(Br)c2)nc2cc3[nH]c(=O)c(C(C)C)nc3cc21	–	–	6.57µM	?	–
CCN(CC)CCCNc1nc(CN2CCOCC2)nc2sc3c(c12)CCC3	–	–	?	–	–
Cc1ccccc1-c1nnc(SCC(=O)NC2CCCC2)n1C	·	·	–	–	·
CC(=O)c1cccc(OCC(=O)N2CCCc3ccccc32)c1	–	–	–	–	22.7
CN(Cc1ccccc1Cl)C(=O)c1cc2ccccc2o1	39	–	–	–	31
Cc1cc2nc(C)n(CCCNC(=O)Nc3ccc(C#N)cc3)c2cc1C	–	–	–	10µM	–
O=C(O)CCC(=O)Nc1ccccc1C(=O)Nc1ccccc1	–	–	·	–	–
CC(NCc1ccccc1Cl)C(=O)Nc1ccc(C#N)cc1 (stereo unspecified)	–	·	–	–	–
O=C(NCCOc1ccccc1F)C1CCC(=O)N(CC2CCCCC2)C1 (stereo unspecified)	–	–	–	–	–
O=C(COC(=O)c1c(F)cccc1F)Nc1ccccc1OC(F)F	–	–	–	–	–
CN(C)S(=O)(=O)c1cccc(-c2nnc(SCc3ccc4c(c3)OCCO4)o2)c1	–	?	?	17µM	33
Cc1ccc(OCc2nnc(SCc3ccc(C#N)cc3)n2-c2ccc(C)cc2)cc1	–	–	·	13.1µM	–
O=C(CSc1nnc(-c2ccncc2)o1)Nc1ccccc1C(F)(F)F	–	–	–	?	–
O=C1/C(=C/c2ccc(O)cc2)SC(=S)N1CC1CCCO1 (stereo unspecified)	40	–	?	–	36
CCc1ccc(N2C(=O)Nc3ccccc3C2(O)C(=O)N2CCN(c3ccccn3)CC2)cc1 (stereo unspecified)	–	·	–	–	–
Cc1ccc(OCc2cc(C(=O)N3CCC(c4ccccc4Cl)C3)no2)cc1C (stereo unspecified)	73	–	?	–	63
Cc1ccc(N2C(=O)c3ccc(C(=O)O)cc3C2=O)c(C)c1	–	–	–	–	–
O=C(c1ccccc1)[C@@H]1[C@@H]2C(=O)N(c3ccc(F)cc3)C(=O)[C@@H]2C2CCCN21 (stereo partly specified)	–	–	–	–	–
COC1=C(c2ccccc2)C(=O)c2ccccc2C1=O	–	–	1.17µM	1.47µM	–
COc1cc(C2NC(=S)NC(C)=C2C(=O)Nc2ccc(C)cc2)ccc1O (stereo unspecified)	71	–	–	–	45
COC(=O)Nc1nn(-c2ccc(OC)cc2)c(=O)c(C#N)c1C	–	·	?	–	–
C=CCOC(=O)C1=C(C)NC(SCC(=O)Nc2ccccc2)=C(C#N)C1c1ccco1 (stereo unspecified)	–	?	?	9.3µM	–
CC(=O)N(Cc1ccc2c(c1)OCO2)C1CC(=O)N(CCc2ccccc2)C1=O (stereo unspecified)	–	–	?	–	–
Cc1ccc(-n2ncc(C(=O)NCC3CCN(C4CCCC4)C3)c2C2CCN(C(=O)OC(C)(C)C)CC2)cc1 (stereo unspecified)	–	–	?	?	–
Oc1sc(C=Nc2ccccc2)c2ccccc12	80	–	?	–	68
SMILES	Shiga toxin inh	NS1 function inh	Pf growth 96h	Pf growth 48h	Cycloheximide cs
Cn1nc(C(=O)NNC(=O)c2ccccc2Br)c2ccccc2c1=O	·	·	–	–	·
CC(C)N(Cc1ccccc1)C(=O)COC(=O)C1CCN(c2ccc(C(F)(F)F)cn2)CC1	·	·	–	–	·
CCN(CC(=O)Nc1ccc(NC(C)=O)cc1)C(=O)c1ccc(=O)n(C)n1	·	·	–	–	·
CCN(CC)CCCNC(=S)N(Cc1cccnc1)Cc1cc2cc(C)ccc2[nH]c1=O	–	–	5.86µM	2.33µM	–
CCCC(=O)Nc1ccc(NC(=O)c2cccs2)cn1	98	–	·	–	19
Cc1cc2ccccc2n1CCNC(=O)c1ccc(S(=O)(=O)N2CCOCC2)cc1	–	–	–	4.1µM	–
Cc1ccccc1NC(=O)CSc1nnc2ccc(-c3cccnc3)nn12	·	·	–	?	·
O=S(=O)(c1ccccc1)c1nc(-c2ccco2)oc1NCCN1CCOCC1	–	?	–	·	–
O=C(Cc1ccccc1)NCCC1=CCCCC1	–	–	?	–	–
CCC(C)(C)NC(=O)CN(C(=O)CNS(=O)(=O)c1ccccc1)c1ccc2c(c1)OCCO2	–	–	–	–	–
